Experimental data from PubChem BioAssay (NCATS).
Records with an inconclusive call do not appear. The source made the active and inactive calls. Calls come from the whole dose curve; as a rule, active = well fitted cell-killing curve with a large enough effect; inconclusive = small, poorly fitted or top-dose-only effect; inactive = no such curve, though single readings can be large or run the other way.

Assay: qHTS of pediatric cancer cell lines to identify multiple opportunities for drug repurposing: Primary screen for Rh41 cells (AID 1347108); note: nearly all actives have a fitted effect of over 70% in size;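 for activity change, negative = cytotoxic: luminescence drop marks cytotoxic hits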
Settings: Rh41 rhabdomyosarcoma viability, CellTiter-Glo luminescence, 48 h; series mostly up to 46 µM; activity change, negative = cytotoxic: at the top concentration
Outline: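 ATP-based luminescence (CellTiter-Glo) quantifies viability after a 48-hour exposure. Compounds are dosed across 8 or 11 final concentrations; DMSO and 2.3 µM bortezomib serve as controls.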
Potency is the fitted concentration of half-maximal effect.

Compound | activity change, negative = cytotoxic | Potency
Cn1c(=O)c(-c2c(Cl)cccc2Cl)cc2cnc(Nc3cccc(C(=O)O)c3)nc21 | -3.16% (inactive) | 
CN1CCN(c2cccc(Nc3nc4c(-c5ccc(S(C)(=O)=O)cc5)cccn4n3)c2)CC1 |  | 18.7 µM (active)
CCC=CC[C@H]1C(=O)CC[C@@H]1CC(=O)OC | 9.91% (inactive) | 
OC[C@H]1O[C@@H](Oc2ccc(O)cc2)[C@H](O)[C@@H](O)[C@H]1O | 23.1% (inactive) | 
CO[C@H]1O[C@@H]2O[C@@]3(C)CC[C@@H]4[C@@H](C)CC[C@@H]([C@H]1C)[C@@]24OO3 | -3.59% (inactive) | 
Cc1cn([C@@H]2C[C@@H](O)[C@H](CO)O2)c(=O)[nH]c1=O | -14.3% (inactive) | 
